Only some compounds are listed: those with a hit (about 2.5% of all), similar ones and a draw of the others.
APEX1 inh – qHTS Assay for Inhibitors of the Human Apurinic/apyrimidinic Endonuclease 1 (APE1). DNA repair nuclease/redox regulator APEX1 (Homo sapiens), P27695. recombinant APE1, TAMRA/BHQ-2 abasic DNA cleavage fluorescence. Potency, µM (top dose mostly 65.8 µM), without a hit: at the top dose activity change, negative = inhibition, most hits filed as inhibitors. actives 0.35% (n = 350,000);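 further: potency means the concentration at half of the fitted maximal effect; plate controls were vehicle for no effect and reference inhibitor for full effect; nearly all actives have a fitted effect of over 55% in size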
Target sequence (P27695 whole entry, looked up): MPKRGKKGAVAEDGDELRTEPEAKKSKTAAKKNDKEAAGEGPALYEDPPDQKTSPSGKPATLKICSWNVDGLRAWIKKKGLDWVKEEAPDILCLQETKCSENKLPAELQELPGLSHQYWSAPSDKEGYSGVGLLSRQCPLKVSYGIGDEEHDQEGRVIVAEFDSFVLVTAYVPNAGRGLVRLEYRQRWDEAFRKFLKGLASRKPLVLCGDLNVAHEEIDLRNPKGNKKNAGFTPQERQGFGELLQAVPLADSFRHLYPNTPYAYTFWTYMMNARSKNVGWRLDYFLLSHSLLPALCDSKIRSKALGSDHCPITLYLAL
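Substrate: short duplex with […] THF abasic site, 5'-TAMRA and 3'-BHQ-2, 50 nM final. APE1 at 0.75 nM, preincubated 15 min RT with compound. Fluorescence increase from first to third read measured activity.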
POLI inh – qHTS for Inhibitors of Polymerase Iota | Pol iota fluorescent replication assay, 10 min | actives 1% (n = 390,000) | AID 588590, 2011 | DNA polymerase iota (Homo sapiens), Q9UNA4 | Potency, µM (highest dose often 115 µM), for the others: top-dose activity, negative = inhibition, usual class: inhibitors; further: potency means the concentration at half of the fitted maximal effect
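Pol iota at 10 nM preincubated 15 min with compounds at room temperature; reaction started with fluorescent substrate, 50 nM final. Fluorescence read kinetically at 0 and 10 min; buffer-only wells as negative control.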
Pol beta inh – qHTS Assay for Inhibitors of DNA Polymerase Beta. P06746. Pol beta primer extension/strand displacement, fluorescence kinetic. Potency, µM (doses to about 114 µM), for inactives: top-dose activity change, negative = inhibition, actives largely listed as inhibitors. actives 1.3% (n = 340,000). AID 485314, 2010; further: potency means the concentration at half of the fitted maximal effect; on the % scale 0 is the no-effect control and ±100 the full control effect
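Pol beta (10 nM) was preincubated with compound for 15 min at room temperature. The reaction was then started with 50 nM substrate and read immediately and after a further 10 min at room temperature.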
Pol eta inh-1 – qHTS for Inhibitors of Polymerase Eta; AID 588591, 2011; recombinant Pol eta, fluorescent DNA replication assay; Potency, µM (titrated, usually from 114 µM), inactives show top-dose activity change, negative = inhibition, hits mostly inhibitors; DNA polymerase eta (Homo sapiens), Q9Y253; actives 1.2% (n = 390,000); further: potency means the concentration at half of the fitted maximal effect; on the % scale 0 is the no-effect control and ±100 the full control effect
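Fluorescent replication assay: 50 nM final substrate added after a 15 min room-temperature compound preincubation with 10 nM enzyme. Signal taken at 0 min and again at 10 min.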
Pol kappa inh – qHTS for Inhibitors of Polymerase Kappa; DNA polymerase kappa (Homo sapiens), Q9UBT6; actives 0.53% (n = 400,000); Potency, µM (doses to about 107 µM), inactives show top-dose activity, negative = inhibition, most hits filed as inhibitors; purified Pol kappa, fluorescent DNA synthesis assay, 10 min; AID 588579, 2011; further: potency means the concentration at half of the fitted maximal effect; on the % scale 0 is the no-effect control and ±100 the full control effect
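Inhibition of 10 nM Pol kappa is measured by a fluorescent read-out at 0 and 10 min following addition of 50 nM substrate (final), with a 15-min room-temperature compound preincubation.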
L3MBTL1 block – qHTS Assay for the Inhibitors of L3MBTL1; AlphaScreen L3MBTL1–H3K9me1 peptide binding; Lethal(3)malignant brain tumor-like protein 1 (Homo sapiens), Q9Y468; actives 0.66% (n = 230,000); Potency, µM (top dose mostly 57.1 µM), for inactives: at the top dose activity, negative = inhibition, actives largely listed as inhibitors; further: potency means the concentration at half of the fitted maximal effect; on the % scale 0 is the no-effect control and ±100 the full control effect; nearly all actives have a fitted effect of over 60% in size
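Read-out is AlphaScreen signal from streptavidin donor and nickel chelate acceptor beads (10 ug/mL final each) bridging L3MBTL1 (50 nM) and biotinylated K9-monomethylated H3(1-15) peptide (75 nM), after 30 min compound exposure at room temperature.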
GALK confirm – Confirmation Assay for Inhibitors of Human Galactokinase (GALK). shares compounds with Pol eta inh-1. purified GALK, Kinase-Glo ATP depletion luminescence. Potency, µM (doses to about 115 µM), without a hit: at the highest dose activity, negative = inhibition, usual class: inhibitors. actives 70% (n = 150)
Redox cycling – Confirmatory Assay for Inhibitors of Human Galactokinase (GALK): Phenol-HRP redox assay counterscreen. actives 40% (n = 150). Phenol red-HRP H2O2 redox cycling, absorbance 600 nm. shares compounds with Pol eta inh-1. Potency, µM (doses to about 115 µM), for inactives: top-dose activity change, negative = H2O2 signal, most hits filed as inhibitors
HEK293 tox – Secondary Assay for Inhibitors of Human Galactokinase (GALK): HEK-293 Cell Viability Assay | shares compounds with Pol eta inh-1 | HEK-293 viability, ATP luminescence (CellTiter-Glo), 24/48 h | Potency, µM (highest dose often 46.1 µM), without a hit: at the highest dose activity change, negative = cytotoxicity, actives largely listed as inhibitors | actives 10% (n = 170) | AID 2547, 2010; further: potency means the concentration at half of the fitted maximal effect; on the % scale 0 is the no-effect control and ±100 the full control effect
Pol eta inh-2 – qHTS for Inhibitors of Polymerase Eta: Confirmatory Assay for Cherry-picked Compounds. Pol eta primer extension, TAMRA/BHQ fluorescence, 10 min. Potency, µM, most hits filed as inhibitors. shares compounds with Pol eta inh-1. AID 720502, 2013. actives 64% (n = 2,600); further: potency means the concentration at half of the fitted maximal effect
Numbers without * were called inactive; ? = inconclusive; nt = no result given; [ ] = dose if it differs, or a comment. The call rests on the fitted dose curve; in most records, active means well fitted curve in the direction sought with a large enough effect; inconclusive means small, poorly fitted or top-dose-only effect, or another doubt; inactive means no such curve, though single readings can be large; an effect the other way counts as inactive or inconclusive.

SMILES | APEX1 inh | POLI inh | Pol beta inh | Pol eta inh-1 | Pol kappa inh | L3MBTL1 block | Pol eta inh-2 | others
CCCCOc1ccc(C2C(=O)N(C3CCCCC3)CC(=O)N2C2CCCCC2)cc1 (stereo not drawn) | nt | 13% | 16% | -9% | -2%[60.1 µM] | nt | nt
O=C(COC(=O)CCC(=O)c1ccc(Cl)cc1)NCc1ccco1 | ? | 45µM* | 35µM* | 25µM* | ? | -90% | 76*
Cc1c(Cl)c(C(F)F)nn1CC(=O)NC1C(=O)N2C(C(=O)O)=C(CSc3nnnn3C)CSC12 (stereo not drawn) | ? | ? | 22µM* | 20µM* | ? | nt | 76*
Cc1ccc(S(=O)(=O)NC(=O)c2ccc(F)cc2)c(C)c1 | 6% | 2% | 9% | -3% | -3% | nt | nt
Cc1ccc2scc(N3CCCC(C)C3)c(=O)c2c1 (stereo not drawn) | nt | 8% | -26% | -20% | -14%[60.1 µM] | nt | nt
CCn1cc(C(=O)O)c(=O)c2cc(F)c(N3CCN(C(=S)NC(=O)c4cccc(F)c4)CC3)cc21 | 13% | -2% | -2% | -17% | -2% | nt | nt
O=C(Nc1nnc(S(=O)(=O)N2CCCC2)s1)c1cccc([N+](=O)[O-])c1 | 27% | 21% | 4% | -15% | -4% | nt | nt
CSC1=NSC2=NC(=O)/C(=C\c3coc4ccccc4c3=O)C(=N)N12 | -10% | ? | 25µM* | 13µM* | ? | 15% | ?
O=C(O)c1ccc(Cn2cc(/C=C\[N+](=O)[O-])c3ccccc32)o1 | 29% | 8.9µM* | ? | 22µM* | ? | -19% | 76*
NS(=O)(=O)c1ccc(NC(=S)NNC(=O)c2ccc(Br)o2)cc1 | 14% | 19% | 96% | -15% | -3% | nt | nt | GALK confirm=?;Redox cycling=-2%;HEK293 tox=19%
O=C(O)c1cccc(Cn2c(Cl)c(/C=N/Nc3ccccc3)sc2=O)c1 | 18% | ? | -4% | 45µM* | ? | nt | ?

Screening data (PubChem)
